Results reported in PubChem BioAssay (Tox21).
Results filed as inconclusive are left out. Entries that show only a call come without a potency. Values without a mark were called inactive. Activity calls are given as the source filed them. Calls follow the shape of the full dose curve.

Target: Beta-2 adrenergic receptor (Homo sapiens) (UniProt P07550)
Assay: Adrenergic beta2 receptor (ADRB2) small molecule agonists, cell-based qHTS assay (AID 1963593);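 as to activation: CHO cells stably overexpressing human ADRB2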
Details: CHO-ADRB2 cells, cAMP HTRF, 30 min; series mostly up to 92.4 µM
How it was run: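 CHO cells stably over-expressing ADRB2 were plated overnight at 37C, then dosed with compounds plus a stimulation mix containing 100uM IBMX and 25uM Ro-20-1724 for 0.5hr at room temperature. cAMP was measured by HTRF competition, 1hr.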
Potency is read from the fitted curve at half-maximal effect.

Chain of Beta-2 adrenergic receptor (Homo sapiens) (P07550 whole entry, looked up): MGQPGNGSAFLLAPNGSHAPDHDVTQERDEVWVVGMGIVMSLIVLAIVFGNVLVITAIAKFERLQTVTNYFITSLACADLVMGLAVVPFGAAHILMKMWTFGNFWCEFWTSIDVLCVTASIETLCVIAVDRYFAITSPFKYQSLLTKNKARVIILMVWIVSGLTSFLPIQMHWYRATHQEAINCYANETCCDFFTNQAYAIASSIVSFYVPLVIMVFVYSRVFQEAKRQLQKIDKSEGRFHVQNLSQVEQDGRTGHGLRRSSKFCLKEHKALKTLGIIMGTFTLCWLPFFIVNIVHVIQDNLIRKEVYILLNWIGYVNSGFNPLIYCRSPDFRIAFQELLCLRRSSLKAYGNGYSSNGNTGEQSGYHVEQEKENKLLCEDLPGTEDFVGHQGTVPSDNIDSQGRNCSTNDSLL

SMILES | Potency | activation
CCN(CC)CCc1c[nH]c2ccccc12 | inactive | –
CCSC(C)CC1CC(=O)C(/C(CC)=N/OC/C=C/Cl)=C(O)C1 (stereo unspecified) | inactive | –
COc1ccc(C(=O)N2CCCC2=O)cc1 | inactive | –
C[N+](C)(C)CCOC(=O)C(O)(c1ccccc1)c1ccccc1 | inactive | –
CCOP(=O)(OCC)Oc1cc(C)nc(C(C)C)n1 | inactive | –
C[C@H](N)[C@H](O)c1ccc(O)c(O)c1 | 7.5 µM (active) | –
Cc1cccc(Cc2cnc[nH]2)c1C | inactive | –
Clc1ccc(C2(Cn3cncn3)CC(Br)CO2)c(Cl)c1 (stereo unspecified) | inactive | –
NCC1(CC(=O)O)CCCCC1 | inactive | –
CC(C)(C)NC[C@H](O)c1ccc(O)cc1Cl | 0.006 µM (active) | –
CCCCCCCCCCCCCN1CC(C)OC(C)C1 (stereo unspecified) | inactive | –
CCN[C@@H](C)Cc1ccccc1 | inactive | –
CN=CNc1ccc(C)cc1C | inactive | –
CCCCCC[N+](=O)[O-] | inactive | –
CCn1cc[n+](C)c1 (tested in a mixture with another compound) | inactive | –
C=CC(=O)OCC(COC(=O)C=C)(COC(=O)C=C)COC(=O)C=C | 24.3 µM (active) | –
COc1nn(C(=O)NS(=O)(=O)c2ccccc2OC(F)(F)F)c(=O)n1C | inactive | –
O=S(=O)(C(Cl)(Cl)Cl)C(Cl)(Cl)Cl | inactive | –
Clc1ccc(C(Cl)(Cl)Cl)cc1Cl | inactive | –
c1ccc(OCC2CO2)cc1 (stereo unspecified) | inactive | –
C#CC(C)(C)O | inactive | –
NC(=O)CI | inactive | –
CNC(=O)O/N=C(\C)SC | inactive | –

SMILES | Potency | activation
CNC(=O)N(C)c1nc2ccccc2s1 | inactive | –
Clc1ccc(C(OCCN2CCCCC2)c2ccccc2)cc1 (stereo unspecified) | inactive | –
BrCCCCCCBr | inactive | –
c1csc(-c2ccc(-c3cccs3)s2)c1 | inactive | –
CN(C)CCc1c[nH]c2ccccc12 | inactive | –
CC(C)N(CCC(C(N)=O)(c1ccccc1)c1ccccn1)C(C)C (stereo unspecified) | inactive | –
CCCN1CCC[C@@H]2Cc3nc(N)ncc3C[C@H]21 | inactive | –
Oc1ccccc1Br | inactive | –
CC(C)COP(=O)(OCC(C)C)OCC(C)C | inactive | –
O=c1c(C2CC(c3ccc(-c4ccc(Br)cc4)cc3)Cc3ccccc32)c(O)sc2ccccc12 (stereo unspecified) | inactive | –
CC(=O)OC(c1ccccc1)C(Cl)(Cl)Cl (stereo unspecified) | inactive | –
CCCCCOC(=O)c1ccccc1C(=O)OCCCCC | inactive | –
Cc1cc(C)c(C(=O)P(=O)(C(=O)c2c(C)cc(C)cc2C)c2ccccc2)c(C)c1 | inactive | –
BrCC(Br)C1CCC(Br)C(Br)C1 (stereo unspecified) | inactive | –
CCCN(CC)CC1COC2(CCC(C(C)(C)C)CC2)O1 (stereo unspecified) | inactive | –
O=C1c2ccccc2C(=O)c2ccccc21 | – | -36.8% [at 19 µM]
CCCN(CCC)CCc1c[nH]c2ccccc12 | inactive | –
N#CN=C1SCCN1Cc1ccc(Cl)nc1 | inactive | –
CCS(=O)(=O)c1cccnc1S(=O)(=O)NC(=O)Nc1nc(OC)cc(OC)n1 | inactive | –
CN1CCC(O)(c2ccc(F)cc2)C(C(=O)c2ccc(F)cc2)C1 (stereo unspecified) | inactive | –
O=C(Nc1ccccc1)Nc1cnns1 | inactive | –
CC(C)N(C(=O)SC/C(Cl)=C/Cl)C(C)C | inactive | –
C[C@H]1[C@@H]2Cc3ccc(O)cc3[C@@]1(C)CCN2C | inactive | –
